# SKN-1 inh: C. elegans SKN-1 inhibition. C. elegans VP596 Pgst-4::GFP/RFP ratio, acrylamide-induced, 24 h. inhibition, % at 21.8 µM. actives 0.49% (n = 360,000). AID 624304;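 active means interference check ratio from 0.5 to 1.5 plus GFP to RFP signal ratio inhibition reaching or exceeding a fixed threshold, cut at about 30% in these data, passing the limit was not always enough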
# GRIN3A LBD mod: modulates the human NR3A ligand-binding domain; NR3A LBD differential scanning fluorimetry, Tm shift; 0% = protein alone, 100% = glycine-bound protein; Tm shift relative to glycine control, % at 25 µM; actives 2.5% (n = 340,000);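 active means melting temperature shift of at least 10% of the positive control shift, at one fixed dose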
# esBAF inh: inhibitors of esBAF chromatin remodeling in mouse ES cells; Bmi1-luciferase knock-in reporter, 24 h; 100% = twice the neutral-well signal; reporter increase, % at 12.5 µM; actives 2% (n = 350,000); in the data active means activation above about 40%;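 further: 0% = median of the plate's neutral control wells and 100% = double that signal; a rise in the Bmi1 reporter signal indicates esBAF inhibition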
# SMARCA2 act: activators of SMARCA2 function; activation, % at 9.1 µM; MG213 cells, MMTV-luciferase reporter, dexamethasone, overnight; actives 1% (n = 370,000); AID 652017; in the data active means activation above about 7.8%;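 further: 0% = vehicle wells and 100% = reference activator wells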
# NadD inh: blocks S. aureus nicotinate mononucleotide adenylyltransferase. inhibition, % at 20 µM. actives 0.78% (n = 360,000). purified NadD enzyme, colorimetric absorbance read-out; in the data active means inhibition above about 26%
# Vif imaging: HIV Vif inhibition. HEK293T cells, Vif self-association by quenched fluorescence, imaging, 24 h. inhibition, % at 7.49 µM. actives 0.35% (n = 340,000). AID 602346; in the data active means inhibition above about 50%, passing the limit was not always enough
# Active calls of the source: *; ? = inconclusive; nt = no result given. Hits are enriched below; roughly 5.2% of the tested compounds scored in any of these assays.
SMILES,SKN-1 inh,GRIN3A LBD mod,esBAF inh,SMARCA2 act,NadD inh,Vif imaging
Cc1ccc(NC(=O)c2cc(C)no2)cc1,1,1,31,4,-7,4
CCCNC(=O)[C@@H]1[C@@H](CO)[C@@H]2Cn3c(ccc(C4=CCCC4)c3=O)[C@@H]2N1CCC,nt,nt,-4,nt,nt,nt
COc1ccc(OC)c(/C=N/NC(=O)CCc2ccc(O)c(O)c2)c1,8,22*,nt,-4,1,-2
Cc1ccccc1NC(=O)COC(=O)c1cc[n+]([O-])cc1,3,3,nt,-2,1,10
Cc1cc2oc3ccc(NCCCn4ccnc4)cc3c(=O)c2cc1C,5,-8,38,5,28,154*
COc1cccc(OCC(=O)O/N=C(\N)c2ccncc2)c1,7,-1,47*,1,-4,5
Cc1ccc(OCC(=O)O/N=C(\N)c2ccncc2)cc1C,-2,-1,54*,2,-4,3
COc1ccc2[nH]cc(CCn3ccc(O)c(C/C=C/c4ccccc4)c3=O)c2c1,2,13*,nt,-4,-1,-13
CCOC(=O)c1cnc(SCc2ccccc2)nc1N,-2,0,79*,8,1,-5
O=C(Nc1ccc(Nc2ccccc2)cc1)c1c(F)c(F)c(F)c(F)c1F,-6,15*,-6,-3,-4,1
CCCC(=O)N(CCN1CCOCC1)c1nc2c(OC)ccc(OC)c2s1,-14,-1,-7,-1,-2,11
CCC1CCCCN1C(=O)CSc1nnc(-c2cccc(Cl)c2)o1 (stereo not given),8,-3,50*,3,-5,6
O=C(c1ccc(N2CCCCC2)c([N+](=O)[O-])c1)N(c1ccccn1)c1ccccn1,-4,0,-3,-3,-2,6
COc1cccc(Cn2cnc3c(NS(=O)(=O)c4cccc(Cl)c4Cl)c(C)c(C)cc32)c1,3,-6,18,-3,30*,nt
COc1cccc(C(=O)Nc2cccc(-c3ccc(N4CCOCC4)nn3)c2)c1,-5,0,67*,7,3,nt
C[C@@H]1CN([C@H](C)CO)S(=O)(=O)c2ccc(C#C[C@@H](C)O)cc2O[C@@H]1CN(C)C(=O)C1CCC1,nt,nt,0,nt,nt,nt
O=C(CCCn1c(=O)oc2ccccc21)Nc1ccccc1,0,-5,51*,0,-2,6
O=C(CSc1ccccc1)Nc1ccc2c(c1)OCO2,25,-1,44*,4,-2,9
O=C1NN(c2cccc(Br)c2)C(=O)/C1=C/c1ccc(-c2cc([N+](=O)[O-])ccc2O)o1,9,13*,nt,nt,70*,-4
O=C1[C@H]2[C@@H](c3ccccc3)N[C@]3(CCCN(Cc4ccco4)C3=O)[C@H]2C(=O)N1Cc1ccccc1,8,nt,5,5,4,nt
COc1ccccc1C(=O)Nc1ccc2c(C)cc(=O)oc2c1,4,-5,54*,5,-5,nt
CCOC(=O)c1c(/N=C/c2ccc(OC)cc2O)sc2c1CCN(C)C2,-1,0,0,-5,-3,7
O=C(O)c1cccc(N2C(=O)/C(=C/c3ccc(SCc4ccc(Cl)cc4)o3)SC2=S)c1,12,15*,nt,0,30,2
O=C(Cn1sc2ccccc2c1=O)NC12CC3CC(CC(C3)C1)C2,15,3,30,nt,13,-3
Cc1noc(C)c1NC(=O)Nc1cccc2c1O[C@@H](CN(C)C(=O)Nc1ccc(F)cc1)[C@H](C)CN([C@H](C)CO)C2=O,nt,nt,1,nt,nt,nt
SMILES,SKN-1 inh,GRIN3A LBD mod,esBAF inh,SMARCA2 act,NadD inh,Vif imaging
CCC(c1nc2ccccc2[nH]1)n1c(=O)c(-c2ccco2)nc2ccccc21 (stereo not given),4,nt,nt,-2,nt,nt
O=C(Nc1nc(-c2ccccn2)cs1)c1cc2ccccc2o1,-27,1,11,-1,8,12
C=CCn1c(-c2ccccc2)ccc(C#N)c1=O,65*,4,0,0,0,2
C[C@H]1CCCCO[C@H](CN(C)Cc2ccc3c(c2)OCO3)[C@@H](C)CN([C@@H](C)CO)C(=O)c2cc(NC(=O)NC3CCCCC3)ccc2O1,nt,nt,-12,nt,nt,nt
Cc1cccc(NC(=S)NC(=O)C(c2ccccc2)c2ccccc2)n1,-9,-6,-7,-1,6,27
CC(C)(C)C(=O)OCc1nc(-c2ccc(F)cc2)cs1,-12,2,?,7.9*,-2,1
COc1ccc(C(=O)Nc2ccc3ccccc3n2)cc1OC,-14,-1,70*,4,-2,10
CCN(CC)C(=O)c1cc(-c2ccc(Br)cc2)on1,-6,1,75*,4,-1,?
C=CCn1c(N)c(C(=O)Nc2ccccc2)c2nc3ccccc3nc21,12,13*,-4,-1,-7,2
Cc1cc(=O)[nH]c(-c2ccccc2O)n1,-33,1,-5,nt,-7,-15
O=C(Nc1sc2c(c1C(=O)O)CCCC2)c1cccs1,13,0,56*,2,-6,-7
CCOc1ccc2nc3cc(N=Nc4ccc(N)nc4N)ccc3c(N)c2c1,14,3,nt,nt,32*,11
O=C1C(C=NCCN2CCOCC2)=C(O)c2ccccc21,-4,2,51*,1,-5,-2
C[C@@H]1CCCCO[C@H](CN(C)Cc2ccc(C(F)(F)F)cc2)[C@H](C)CN([C@@H](C)CO)C(=O)c2cc(NC(=O)c3ccccc3)ccc2O1,nt,nt,0,nt,nt,nt
COc1cccc(C(=O)Nc2ccc3c(c2)C(=O)N(C)C[C@H](OC)[C@H](C)CN(C)[C@@H](C)CO3)c1,nt,nt,4,nt,nt,nt
Cc1ccc(/C=N/n2c(-c3ccccc3)n[nH]c2=S)cc1,6,1,-3,-1,-2,1
COc1ccc(-c2oc3ccccc3c2C(=O)OCc2ccccc2)cc1,-11,3,27,3,-10,0
COc1ccc(N=Nc2nc(-c3ccccc3)c(-c3ccccc3)[nH]2)cc1,10,-5,10,-5,27,-5
Cc1cccc2cc(/C=N/NC(=O)c3ccccc3O)c(Cl)nc12,-7,29*,nt,-3,27,3
COc1ccc2[nH]c(C)c(CCN3C(=O)OC(C)(C)C3(C)O)c2c1 (stereo not given),2,-4,-3,-1,1,-13
O=C(N[C@H]1C=C[C@@H](CC(=O)N2CCc3ccccc3C2)O[C@H]1CO)C1CCC1,nt,nt,3,nt,nt,nt
